In the supplement of paper PMC3334620:
In all, about 33,000 sequences were measured (“E-score (-0.5 to 0.5)”: median about -0.015, highest 2% from about 0.3 on). This is one part of a sample in which the highest values are shown more often than they occur.

target: T1, Abf1 (UniProt P14164); test: PBM E-score (8-mer binding enrichment) (E-score (-0.5 to 0.5)); higher = stronger / more preferred TF binding; settings: protein concentration: 200 nM; construct: GST-full length
T1 sequence: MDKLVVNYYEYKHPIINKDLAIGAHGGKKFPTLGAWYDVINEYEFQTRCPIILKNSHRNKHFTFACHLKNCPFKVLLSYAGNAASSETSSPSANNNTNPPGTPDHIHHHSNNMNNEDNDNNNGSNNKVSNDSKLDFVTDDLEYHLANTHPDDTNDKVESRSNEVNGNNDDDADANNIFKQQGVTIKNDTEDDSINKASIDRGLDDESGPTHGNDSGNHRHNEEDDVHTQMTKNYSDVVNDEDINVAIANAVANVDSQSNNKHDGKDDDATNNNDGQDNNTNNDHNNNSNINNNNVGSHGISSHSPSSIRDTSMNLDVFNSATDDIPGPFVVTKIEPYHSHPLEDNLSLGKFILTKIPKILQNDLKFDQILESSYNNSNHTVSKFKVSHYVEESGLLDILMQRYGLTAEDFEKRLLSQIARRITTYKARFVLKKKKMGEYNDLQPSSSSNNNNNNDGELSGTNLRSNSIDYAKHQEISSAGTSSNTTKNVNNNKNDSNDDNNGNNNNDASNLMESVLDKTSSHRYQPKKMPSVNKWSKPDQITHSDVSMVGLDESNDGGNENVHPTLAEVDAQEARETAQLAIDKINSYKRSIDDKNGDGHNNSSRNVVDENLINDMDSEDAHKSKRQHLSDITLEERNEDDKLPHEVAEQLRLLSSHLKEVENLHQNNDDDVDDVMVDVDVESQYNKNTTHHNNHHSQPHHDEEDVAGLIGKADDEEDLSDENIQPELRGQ
Outline: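 Universal all-10-mer Agilent arrays, double-stranded by primer extension on fresh or once-stripped slides, were probed with about 100-200 nM GST-tagged yeast transcription factors made by PURExpress. Fluorescent anti-GST detected bound protein, and masliner normalised the scans. E-scores from the Universal PBM Analysis Suite were given to each ungapped eight-base word pooled with its reverse complement.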

Sequence	PBM E-score
CATAAGTC	-0.00466
AATCACTA	0.359
GGCCATCA	-0.255
CTAGGAGA	-0.236
ACGAAACA	0.245
GAGTGATA	0.424
GCGTATGA	0.0421
ATCATCAT	0.376
ATGTACGG	0.241
AATAATTA	0.2
AAATACGC	0.0308
CTATACGA	0.327
CAAGGAGC	-0.363
GCGAAAGA	-0.024
AGAGGGTC	-0.274
AATATCGT	0.398
GATGGGAC	-0.154
GAACGAGA	0.0551
CGCCGCGA	0.0127
ATTATTAG	0.164
CGAGTTAG	0.148
ACGATCGT	0.319

Sequence	PBM E-score
ATGATGAA	0.306
AGGGTGGG	-0.0843
ATGACTGA	-0.0877
CAGTGACA	0.3
ATTTCGTG	0.288
AAGTTGTG	-0.0478
CCAGCACA	-0.0686
ATATCGTC	0.336
TAGTACCA	-0.0108
AGGTCACT	0.304
GCTGGTTA	-0.0104
AAGATCGC	0.169
CACGAAAA	0.31
ACCGTATC	0.225
CATCGTCG	0.231
CATCGTAC	0.382
CCTCACTA	0.159
GCTCACGA	0.125
GACGTATA	0.249
AGCATCAC	-0.0618
TCTGATCA	0.155
GTGACAGA	0.359

Sequence	PBM E-score
AGATATCA	0.3
ATCATGAT	0.416
ATGACAAT	0.344
GTGACGGA	0.149
GTCTGCAC	-0.061
GACGCCGA	0.0176
CTACGTAC	0.297
CGTGGTAC	0.161
AGGGCTTC	0.0312
GTTCGAAC	0.21
AGACGATA	0.27
CTGCACGA	0.303
CGGTCAAC	0.0203
ACCCGGAG	-0.0473
GTAACTAA	-0.0125
TCACGACA	0.257
CGGACGAG	0.191
CCGTAGAC	0.0491
GCTTGCGA	0.0664
CGCGATTA	0.0309
AGCGAGAA	-0.0126
GCGATTTA	0.114

Sequence	PBM E-score
CAGCTTGA	-0.141
GTCATTAA	0.385
CGCCAGAA	-0.0306
AGTTCTTC	-0.0427
CGTACGTC	0.359
ATCACTGA	0.205
GAAGCTGA	-0.0959
AGCCCACA	-0.0569
ATACGCGG	-0.114
ATTCTGTA	0.14
GGCTTTAC	-0.225
TCAGCAGA	-0.0392
CACGACAA	0.25
TACGGCGA	0.313
CACGTCTA	0.166
AGAGTGAA	-0.0316
ACGACCAC	0.131
GGATAATA	0.173
CGATCACC	0.0211
CCGAACAA	-0.0373
